Results: paper PMC4336329 (PLoS ONE, 2015)
Hit rate of the full screen: of about 310,000 compounds, about 14,000 (4.5%) showed an effect of 50% or more. Effects have a minus sign here. The list comes from a sample in which strong results are over-represented; it also holds similar structures and randomly drawn compounds.

molecular target: human ether-à-go-go-related gene (hERG) potassium channel (human, UniProt Q12809); test: primary screen, population patch clamp on CHO cells stably expressing hERG; higher = less effect of the substance
Sequence (Q12809 whole entry, looked up): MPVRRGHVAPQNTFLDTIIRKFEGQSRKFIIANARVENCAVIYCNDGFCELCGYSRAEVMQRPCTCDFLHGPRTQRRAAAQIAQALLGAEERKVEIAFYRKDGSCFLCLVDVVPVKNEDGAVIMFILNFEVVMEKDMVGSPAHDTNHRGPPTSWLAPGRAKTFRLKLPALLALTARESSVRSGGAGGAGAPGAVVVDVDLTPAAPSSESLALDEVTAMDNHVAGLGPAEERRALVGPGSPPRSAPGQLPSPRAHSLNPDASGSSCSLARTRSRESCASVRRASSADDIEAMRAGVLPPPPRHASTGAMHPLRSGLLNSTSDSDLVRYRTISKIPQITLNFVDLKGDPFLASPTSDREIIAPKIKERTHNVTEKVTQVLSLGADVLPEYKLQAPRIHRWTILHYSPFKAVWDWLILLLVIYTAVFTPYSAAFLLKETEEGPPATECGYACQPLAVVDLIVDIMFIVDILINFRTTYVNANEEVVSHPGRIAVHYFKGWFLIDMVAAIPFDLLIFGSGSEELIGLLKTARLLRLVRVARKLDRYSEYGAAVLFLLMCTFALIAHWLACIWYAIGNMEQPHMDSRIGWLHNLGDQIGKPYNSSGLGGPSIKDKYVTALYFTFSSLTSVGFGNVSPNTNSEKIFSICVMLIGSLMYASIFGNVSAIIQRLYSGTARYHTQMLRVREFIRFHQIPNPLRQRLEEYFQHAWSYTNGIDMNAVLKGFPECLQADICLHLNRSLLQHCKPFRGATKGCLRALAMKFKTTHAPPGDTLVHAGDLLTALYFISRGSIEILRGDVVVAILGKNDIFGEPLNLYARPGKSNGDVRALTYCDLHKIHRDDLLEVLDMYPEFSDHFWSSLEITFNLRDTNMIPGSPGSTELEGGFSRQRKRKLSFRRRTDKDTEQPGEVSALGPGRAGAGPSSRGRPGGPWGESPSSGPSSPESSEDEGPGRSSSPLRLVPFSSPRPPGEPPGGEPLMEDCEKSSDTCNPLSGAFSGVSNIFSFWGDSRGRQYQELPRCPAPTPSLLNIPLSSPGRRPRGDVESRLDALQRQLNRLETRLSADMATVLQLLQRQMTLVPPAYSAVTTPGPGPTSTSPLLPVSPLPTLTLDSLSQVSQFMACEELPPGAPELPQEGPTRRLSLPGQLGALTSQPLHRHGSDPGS
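Also: peak tail current of the secondary pulse compared with the same well before compound.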

Going from CN(C)C(=O)/C(=C/c1ccc(-c2cccc([N+](=O)[O-])c2)o1)NC(=O)c1ccccc1 to CN(C)CCNC(=O)/C(=C/c1ccc(-c2cccc([N+](=O)[O-])c2)o1)NC(=O)c1ccccc1, the “hERG current change (%, negative = inhibition) at 10uM” value falls from -21.3% to -75.4%.

Compared with O=C(NCCCO)/C(=C/c1ccc(-c2cccc([N+](=O)[O-])c2)o1)NC(=O)c1ccccc1, CN(C)CCCNC(=O)/C(=C\c1ccc(-c2cccc([N+](=O)[O-])c2)o1)NC(=O)c1ccccc1 is lower in “hERG current change (%, negative = inhibition) at 10uM” value: -31.5% for the first, -81.2% for the second.

Compared with CCCCCn1c(=O)[nH]c2cc(C(=O)NCCN3CCCCC3C)ccc2c1=O (stereo not drawn), CCN1C(=O)c2ccc(C(=O)Nc3ncc(C)s3)cc2C1=O is higher in “hERG current change (%, negative = inhibition) at 10uM” value: -15.9% for the first, 6.29% for the second.

Compared with CCOC(=O)c1ccc(NC(=S)NNC(=O)C2(C)CC2(Cl)Cl)cc1 (stereo not drawn), CC1(C(=O)OCc2cc(=O)n3cc(Br)ccc3n2)CC1(Cl)Cl (stereo not drawn) is lower in “hERG current change (%, negative = inhibition) at 10uM” value: 28.4% for the first, -54.3% for the second.

Going from O=C(O)CCSc1nnc(COc2ccc([N+](=O)[O-])cc2)n1-c1ccccc1 to O=[N+]([O-])c1ccc(C[n+]2cccc3ccccc32)cc1.[Cl-], the “hERG current change (%, negative = inhibition) at 10uM” value falls from 22.8% to -3.07%.

Going from C/C(=C\[C@@H](NP(=O)(c1ccccc1)c1ccccc1)c1ccccc1)CO[Si](c1ccccc1)(c1ccccc1)C(C)(C)C to Cc1ccc2nc(-c3ccc(NC(=O)CCS(=O)(=O)c4ccccc4)cc3)sc2c1, the “hERG current change (%, negative = inhibition) at 10uM” value falls from 5.58% to 2.03%.

First: CCN(CC)S(=O)(=O)c1cccc(C(=O)NCC(=O)OCC(=O)NCc2ccccc2)c1
Second: CC(=O)NCC(=O)N1CCCC(C(=O)c2ccc(Oc3ccccc3)cc2)C1 (stereo not drawn)
The “hERG current change (%, negative = inhibition) at 10uM” value of the first is higher: -7.41% for the first, -23.2% for the second.

First: C[C@H](NS(=O)(=O)c1ccc(Cl)c(Cl)c1)C(=O)OCc1cc(=O)n2cc(Br)ccc2n1
Second: Cc1cc(C)c(C)c(S(=O)(=O)N[C@@H](C)C(=O)OCc2cc(=O)n3cc(Br)ccc3n2)c1C
The “hERG current change (%, negative = inhibition) at 10uM” value of the first is lower: -63.4% for the first, -47% for the second.

Going from CC1CC1C(=O)OCc1cc(=O)n2cc(Br)ccc2n1 (stereo not drawn) to CCOc1ccc(CC(=O)OCc2cc(=O)n3cc(Br)ccc3n2)cc1, the “hERG current change (%, negative = inhibition) at 10uM” value rises from -16.2% to -6.01%.

Compared with O=C(CNS(=O)(=O)c1ccc(Br)cc1)OCc1cc(=O)n2cc(Br)ccc2n1, COc1ccc(NS(=O)(=O)c2cc(NC(=O)c3ccc(=O)[nH]c3)ccc2C)cc1 is higher in “hERG current change (%, negative = inhibition) at 10uM” value: -26% for the first, 15.1% for the second.

Going from CC(=O)Nc1ccc(S(=O)(=O)N2CCN(c3nnnn3-c3ccccc3)CC2)cc1 to CC1CCCC(C)N1S(=O)(=O)c1ccc(NC(=O)c2ccccc2C(=O)N2CCOCC2)cc1 (stereo not drawn), the “hERG current change (%, negative = inhibition) at 10uM” value falls from 13.1% to -3.57%.

Compared with O=[N+]([O-])c1ccc(C[n+]2cccc3c4ccccc4ccc32)cc1.[Br-], O=[N+]([O-])c1ccc(C[n+]2cccc3ccc4cccnc4c32)cc1.[Br-] is lower in “hERG current change (%, negative = inhibition) at 10uM” value: -40.5% for the first, -62.6% for the second.

First: CN(C)c1ccc(C2N(C(=O)N3CCOCC3)CCN2S(=O)(=O)c2ccccc2)cc1 (stereo not drawn)
Second: CCN1CCN(CC(=O)N2CCCC(C(=O)c3ccc(Oc4ccccc4)cc3)C2)CC1 (stereo not drawn)
The “hERG current change (%, negative = inhibition) at 10uM” value of the first is higher: 3.98% for the first, -52.7% for the second.

First: COCC(=O)N1CCCC(C(=O)c2ccc(Oc3ccccc3)cc2)C1 (stereo not drawn)
Second: COCCC(=O)N1CCCC(C(=O)c2ccc(Oc3ccccc3)cc2)C1 (stereo not drawn)
The “hERG current change (%, negative = inhibition) at 10uM” value of the first is higher: -34.1% for the first, -79.3% for the second.

Compared with CC(=O)N1CCCC(C(=O)c2ccc(Oc3ccccc3)cc2)C1 (stereo not drawn), CCn1nc(C)cc1C(=O)N1CCCC(C(=O)c2ccc(Oc3ccccc3)cc2)C1 (stereo not drawn) is lower in “hERG current change (%, negative = inhibition) at 10uM” value: -5.43% for the first, -9.04% for the second.

Going from NC(=O)[C@@H]1CCCN1Cc1nc(Cc2ccccc2F)no1 to CCOC(=O)c1[nH]ncc1CN1CCCC(C(=O)c2cccc3ccccc23)C1 (stereo not drawn), the “hERG current change (%, negative = inhibition) at 10uM” value falls from 7.29% to -45.8%.

Going from CC(C)CCOP(N)(=O)Oc1ccccc1 (stereo not drawn) to COc1ccc(C(=O)C2CCCN(Cc3cn[nH]c3-c3ccccc3)C2)cc1OC (stereo not drawn), the “hERG current change (%, negative = inhibition) at 10uM” value falls from 9.05% to -74%.

First: COc1ccccc1-c1cc(C(=O)N/N=C\c2cnn(C)c2C)c2ccccc2n1
Second: Cn1ccnc1C(=O)C1CCCN(Cc2cn[nH]c2-c2ccc(-c3ccccc3)cc2)C1 (stereo not drawn)
The “hERG current change (%, negative = inhibition) at 10uM” value of the first is higher: -3.85% for the first, -67.9% for the second.

Compared with CC1CN(c2nc3ccccn3c(=O)c2/C=C(\C#N)C(N)=O)CC(C)O1 (stereo not drawn), Cn1cc(CN2CCCC(C(=O)c3nccn3C)C2)c(-c2cccc(Cl)c2)n1 (stereo not drawn) is lower in “hERG current change (%, negative = inhibition) at 10uM” value: 21.1% for the first, -31.1% for the second.

Going from CC1(C)Cc2nc3sc(C(=O)O)c(N)c3cc2CS1 to COc1ccc(C(=O)C2CCCN(Cc3cn[nH]c3-c3ccc(F)cc3)C2)cc1OC (stereo not drawn), the “hERG current change (%, negative = inhibition) at 10uM” value falls from 29.4% to -66.5%.

First: COc1ccc(C(=O)C2CCCN(Cc3ccc(F)cc3F)C2)cc1F (stereo not drawn)
Second: COc1ccc(C(=O)C2CCCN(C(=O)c3ccc(F)cc3)C2)cc1OC (stereo not drawn)
The “hERG current change (%, negative = inhibition) at 10uM” value of the first is lower: -29.8% for the first, -3.95% for the second.
